Common to all, as to conditions: 25 µM; exposure: 24-48 hpf
The subject of assay [1] is Danio rerio Tg(wt1b:EGFP) embryo, pronephros. Nature of the assay: glomerular separation, fold change vs DMSO control; higher = glomeruli further apart (abnormal). The procedure, abridged: (§1)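 Dechorionated Tg(wt1b:EGFP) zebrafish embryos were incubated at 28.5°C from 24 to 48 hpf with 25 μM compound in HEPES-buffered E3 containing 0.5% DMSO and 0.003% PTU. Distances and angles between 16 manually set points on maximum projections of dorsal pronephros images were measured in Fiji, with values over 2 SD from the feature mean excluded. Each feature is a fold change relative to the mean of same-day DMSO-treated embryos.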

For assay [2] the test system is unchanged. The assay can be described thus: glomerular width (mean of left and right), fold change vs DMSO control; higher = wider glomerulus. The procedure, abridged: as §1
Assay [3] has the same test system. The assay can be described thus: fraction of imaged embryos annotated as normal kidney; higher = less nephrotoxic; extreme values may be limits of the assay. The procedure, abridged:
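Embryos of the Tg(wt1b:EGFP) zebrafish line were dechorionated and held in 12-well plates with 25 μM compound in 0.5% DMSO and 5 mM HEPES-buffered E3 containing 0.003% PTU, from 24 to 48 hpf at 28.5°C. Larvae were then anaesthetised with tricaine, set dorsal side up in agarose-filled 96-well plates, and their pronephroi imaged by widefield fluorescence at 470 nm over 10 z-slices. Each value is the fraction of embryos per treatment placed in the normal-kidney category after manual annotation of maximum projections.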

The test system is the same in assay [4]. Nature of the assay: pronephric angle neck segment to proximal convoluted tubule (mean of left and right), fold change vs DMSO control; higher = larger pronephric angle. The procedure, abridged: as §1

Molecules are shown by their SMILES. Counter-ions that a name gives are not always drawn. ± gives the standard deviation or the standard deviation of the averaged measurements.

`Cc1cccc(C)c1NC1=NCCCS1` [Xylazine] gave a glomerular separation in assay [1] of 0.757 ± 0.26. The compound further had a glomerular width in assay [2] of 0.997 ± 0.018. Besides, in assay [3], the “fraction of imaged embryos annotated as normal kidney” value (shortened to “fraction of imaged embryos annotated”) worked out at 0.833. Further, in assay [4], the “pronephric angle neck segment” value was found to be 0.966 ± 0.057.

In turn, `O=C(CCCN1CCC2(CC1)C(=O)NCN2c1ccccc1)c1ccc(F)cc1` [Spiperone] returned a glomerular separation in assay [1] of 1.21 ± 0.45. The compound further gave a glomerular width in assay [2] of 0.978 ± 0.02. Moreover, the “fraction of imaged embryos annotated” value in assay [3] amounted to 0.833. For the same compound, in assay [4], the “pronephric angle neck segment” value was found to be 1.06 ± 0.078.

In the case of `COc1ccc2c(c1)[C@]13CCCC[C@@H]1[C@H](C2)N(C)CC3` [Dextromethorphan hydrobromide monohydrate], the glomerular separation in assay [1] was found to be 1.03 ± 0.23. This compound gave a glomerular width in assay [2] of 0.9098 ± 0.004. The “fraction of imaged embryos annotated” value in assay [3] was found to be 0.833. Besides, in assay [4], the “pronephric angle neck segment” value came out at 1.04 ± 0.036.

In turn, `CCN(CC)C(C)C(=O)c1ccccc1` (configuration not stated) [Amfepramone hydrochloride] had a glomerular separation in assay [1] of 0.872 ± 0.24. This compound also registered a glomerular width in assay [2] of 0.97173 ± 0.00026. The “fraction of imaged embryos annotated” value in assay [3] came out at 0.917. Also, the “pronephric angle neck segment” value in assay [4] came out at 1.01 ± 0.0072.

In assay [1], `CN1C(=O)CCS(=O)(=O)C1c1ccc(Cl)cc1` (configuration not stated) [Chlormezanone] came in with a glomerular separation of 1.15 ± 0.46. In assay [2], this compound displayed a glomerular width of 1.05 ± 0.11. Also, the “fraction of imaged embryos annotated” value in assay [3] came to 0.545. In addition, the “pronephric angle neck segment” value in assay [4] was found to be 0.989 ± 0.059.

`S=C(NC1CCCCC1)N1CCC(c2cnc[nH]2)CC1` [Thioperamide maleate]: the glomerular separation in assay [1] came out at 1.28 ± 0.6. Also, in assay [2], the glomerular width worked out at 0.974 ± 0.011. Further, the “fraction of imaged embryos annotated” value in assay [3] was 0.917. Also, in assay [4], the “pronephric angle neck segment” value worked out at 1.06 ± 0.013.

`C[C@]12N[C@H](Cc3ccccc31)c1ccccc12` [Dizocilpine maleate] had a glomerular separation in assay [1] of 0.888 ± 0.31. This compound displayed a glomerular width in assay [2] of 1.03 ± 0.077. Also, the “fraction of imaged embryos annotated” value in assay [3] amounted to 0.917. For the same compound, in assay [4], the “pronephric angle neck segment” value was determined as 0.978 ± 0.071.

The compound `C[C@]12CCC(=O)C(O)=C1CC[C@@H]1[C@@H]2CC[C@]2(C)C(=O)CC[C@@H]12` [Formestane] displayed a glomerular separation in assay [1] of 1.16 ± 0.45. Also, in assay [2], the glomerular width was determined as 0.866 ± 0.031. For the same compound, in assay [3], the “fraction of imaged embryos annotated” value worked out at 0.917. For the same compound, the “pronephric angle neck segment” value in assay [4] is 0.9657 ± 0.0071.

The compound `CC(Cc1ccc(O)cc1)NCC(O)c1cc(O)cc(O)c1` (configuration not stated) [Fenoterol hydrobromide] registered a glomerular separation in assay [1] of 1.33 ± 0.53. Besides, in assay [2], the glomerular width amounted to 1.051 ± 0.0075. For the same compound, the “fraction of imaged embryos annotated” value in assay [3] was 1. Also, the “pronephric angle neck segment” value in assay [4] worked out at 0.916 ± 0.028.

Regarding `CN1C[C@H](CNC(=O)OCc2ccccc2)C[C@@H]2c3cccc4c3c(cn4C)C[C@H]21` [Metergoline], in assay [1], the glomerular separation came to 0.977 ± 0.48. Also, the glomerular width in assay [2] is 0.9966 ± 0.0098. For the same compound, the “fraction of imaged embryos annotated” value in assay [3] was found to be 1. In addition, in assay [4], the “pronephric angle neck segment” value is 0.9894 ± 0.0045.

As to `CC(C)C[C@H](CN)CC(=O)O` [Pregabalin], the glomerular separation in assay [1] was determined as 1.1 ± 0.25. The glomerular width in assay [2] was 0.9518 ± 0.0028. The “fraction of imaged embryos annotated” value in assay [3] stood at 0.917. Also, the “pronephric angle neck segment” value in assay [4] is 1.03 ± 0.03.

`CC(=O)O[C@H]1C[C@H](O[C@H]2[C@@H](O)C[C@H](O[C@H]3[C@@H](O)C[C@H](O[C@H]4CC[C@@]5(C)[C@H](CC[C@@H]6[C@@H]5C[C@@H](O)[C@]5(C)[C@@H](C7=CC(=O)OC7)CC[C@]65O)C4)O[C@@H]3C)O[C@@H]2C)O[C@H](C)[C@H]1O[C@@H]1O[C@H](CO)[C@@H](O)[C@H](O)[C@H]1O` [Lanatoside C]: the glomerular separation in assay [1] worked out at 1.4 ± 0.72. In assay [2], the glomerular width amounted to 0.929 ± 0.065. In addition, the “fraction of imaged embryos annotated” value in assay [3] was 0.917. The “pronephric angle neck segment” value in assay [4] worked out at 1.01 ± 0.041.

Compound `OC(c1ccccc1)(c1ccccc1)C1CCNCC1` [Azacyclonol] returned a glomerular separation in assay [1] of 0.869 ± 0.25. The glomerular width in assay [2] is 0.9558 ± 0.0054. For the same compound, the “fraction of imaged embryos annotated” value in assay [3] was determined as 0.833. The “pronephric angle neck segment” value in assay [4] is 0.994 ± 0.029.

`O=C(CCCN1CCC(n2c(=O)[nH]c3ccccc32)CC1)c1ccc(F)cc1` [Benperidol] yielded a glomerular separation in assay [1] of 1.04 ± 0.25. The compound also displayed a glomerular width in assay [2] of 0.951 ± 0.034. For the same compound, the “fraction of imaged embryos annotated” value in assay [3] was determined as 0.917. In assay [4], the “pronephric angle neck segment” value is 0.992 ± 0.033.

In turn, `C#CCN(C)[C@H](C)Cc1ccccc1` [Selegiline hydrochloride] registered a glomerular separation in assay [1] of 0.996 ± 0.51. Also, the glomerular width in assay [2] came to 0.969 ± 0.055. Also, the “fraction of imaged embryos annotated” value in assay [3] was determined as 0.75. In addition, the “pronephric angle neck segment” value in assay [4] worked out at 0.98 ± 0.017.

For `CCC1=C[C@H]2CN3CCc4c([nH]c5ccccc45)[C@](C(=O)OC)(C2)[C@H]13` [Catharanthine], in assay [1], the glomerular separation was 0.982 ± 0.32. For the same compound, the glomerular width in assay [2] was found to be 1.07 ± 0.1. Moreover, the “fraction of imaged embryos annotated” value in assay [3] was 0.833. Further, the “pronephric angle neck segment” value in assay [4] was 1 ± 0.032.

As for `C[C@@H]1C[C@@H]([C@H](O)CC2CC(=O)NC(=O)C2)C(=O)[C@@H](C)C1` [Cycloheximide], the glomerular separation in assay [1] turned out to be 0.972 ± 0.45. Besides, the glomerular width in assay [2] worked out at 0.604 ± 0.14. Moreover, the “fraction of imaged embryos annotated” value in assay [3] turned out to be 0.2. Besides, the “pronephric angle neck segment” value in assay [4] is 1.73 ± 0.19.

In turn, `C[C@]12COC(=O)C[C@@H]1CC[C@@H]1[C@@H]2CC[C@@]2(C)[C@H]1CC[C@]2(C)O` [Oxandrolone] yielded a glomerular separation in assay [1] of 0.832 ± 0.35. The compound further had a glomerular width in assay [2] of 1.1 ± 0.05. The “fraction of imaged embryos annotated” value in assay [3] was 0.917. In addition, the “pronephric angle neck segment” value in assay [4] amounted to 1.01 ± 0.036.

Turning to `NC(=O)C[S+]([O-])C(c1ccccc1)c1ccccc1` (configuration not stated) [Modafinil], the glomerular separation in assay [1] came out at 1.04 ± 0.25. This compound also returned a glomerular width in assay [2] of 1.09 ± 0.073. The “fraction of imaged embryos annotated” value in assay [3] was determined as 0.5. Further, the “pronephric angle neck segment” value in assay [4] is 1 ± 0.041.

On to `C=CCN1CC[C@]23c4c5ccc(O)c4O[C@H]2C(=O)CC[C@@]3(O)[C@H]1C5` [Naloxone hydrochloride], for which the glomerular separation in assay [1] was determined as 0.981 ± 0.33. This compound gave a glomerular width in assay [2] of 1.01 ± 0.055. Moreover, the “fraction of imaged embryos annotated” value in assay [3] was 0.833. Moreover, the “pronephric angle neck segment” value in assay [4] turned out to be 1.05 ± 0.017.

With `NCC(CC(=O)O)c1ccc(Cl)cc1` (racemic) [Baclofen (R,S)], the glomerular separation in assay [1] was determined as 0.757 ± 0.3. This compound displayed a glomerular width in assay [2] of 0.933 ± 0.0029. For the same compound, the “fraction of imaged embryos annotated” value in assay [3] was determined as 0.833. The “pronephric angle neck segment” value in assay [4] stood at 0.829 ± 0.056.

In assay [1], `CCN(C)C(=O)Oc1cccc([C@H](C)N(C)C)c1` [Rivastigmine] came in with a glomerular separation of 1.1 ± 0.33. In assay [2], this compound had a glomerular width of 0.8935 ± 0.007. Moreover, in assay [3], the “fraction of imaged embryos annotated” value was 0.917. Further, the “pronephric angle neck segment” value in assay [4] is 0.9906 ± 0.0047.

`C=C1CC[C@@]2(O)[C@H]3Cc4ccc(O)c5c4[C@@]2(CCN3CC2CC2)[C@H]1O5` [Nalmefene hydrochloride] gave a glomerular separation in assay [1] of 0.938 ± 0.31. In assay [2], this compound came in with a glomerular width of 1.016 ± 0.01. Also, the “fraction of imaged embryos annotated” value in assay [3] is 0.75. For the same compound, in assay [4], the “pronephric angle neck segment” value was found to be 1.007 ± 0.0021.

As to `CC(C)c1cccc(C(C)C)c1O` [Propofol], in assay [1], the glomerular separation amounted to 0.693 ± 0.2. Besides, the glomerular width in assay [2] came out at 1.02 ± 0.021. Besides, in assay [3], the “fraction of imaged embryos annotated” value worked out at 0.75. The “pronephric angle neck segment” value in assay [4] was found to be 1.02 ± 0.14.

Turning to `O=P1(N(CCCl)CCCl)NCCCO1` (configuration not stated) [Cyclophosphamide], the glomerular separation in assay [1] worked out at 0.894 ± 0.2. The compound also registered a glomerular width in assay [2] of 0.913 ± 0.0021. In assay [3], the “fraction of imaged embryos annotated” value was 0.75. In assay [4], the “pronephric angle neck segment” value was found to be 1.09 ± 0.028.

In the case of `CC(=O)O[C@H]1C[C@@H]2CC[C@@H]3[C@H](CC[C@@]4(C)[C@H]3C[C@H]([N+]3(C)CCCCC3)[C@@H]4OC(C)=O)[C@@]2(C)C[C@@H]1[N+]1(C)CCCCC1` [Pancuronium bromide], the glomerular separation in assay [1] is 1.23 ± 0.41. For the same compound, the glomerular width in assay [2] is 0.928 ± 0.13. In assay [3], the “fraction of imaged embryos annotated” value is 1. Besides, in assay [4], the “pronephric angle neck segment” value was 0.955 ± 0.047.

In assay [1], `NCC1(CC(=O)O)CCCCC1` [Gabapentin] displayed a glomerular separation of 0.802 ± 0.29. Further, the glomerular width in assay [2] is 0.9761 ± 0.0014. Also, the “fraction of imaged embryos annotated” value in assay [3] was determined as 0.75. The “pronephric angle neck segment” value in assay [4] amounted to 0.981 ± 0.016.

For `C[N+]1(C)[C@@H]2CC[C@H]1C[C@@H](OC(=O)C(CO)c1ccccc1)C2` (some centres not stated) [Methylatropine nitrate], in assay [1], the glomerular separation worked out at 1.01 ± 0.39. The same compound gave a glomerular width in assay [2] of 0.936 ± 0.028. Also, in assay [3], the “fraction of imaged embryos annotated” value was 0.917. The “pronephric angle neck segment” value in assay [4] was 1.06 ± 0.017.

Source of the values: the supplement of paper PMC7366291.
